Bioassay records as filed in PubChem.
An excerpt weighted towards active compounds, which were near 8.8% of everything screened.
HT1080 IDH1KD tx: toxicity to HT-1080 IDH1 knockdown cells (counter line); HT-1080 IDH1 knockdown viability, ATP luminescence, 48 h; Potency, µM (series often up to 46.1 µM), for the others: at the top dose activity, negative = toxicity, actives largely listed as cytotoxic; hit rate 2% among 360,000;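 note: potency is the fitted concentration of half-maximal effect; 0% = DMSO wells and -100% = cell-free medium wells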
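In this qHTS, HT-1080 cells depleted of IDH1 are exposed for 48 h at 37 °C to compound titrations. Toxicity is scored from CellTiter-Glo luminescence, with DMSO as full viability and medium alone as none.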
KB-V1 MDR tox: KB-V1 MDR subline cytotoxicity. hit rate 3.4% among 400,000. KB-V1 MDR cells viability, CellTiter-Glo, 72 h. Potency, µM (series often up to 46.1 µM), most hits filed as cytotoxic; note: potency is the fitted concentration of half-maximal effect; nearly all actives have a fitted effect of over 60% in size
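Cytotoxicity via CellTiter-Glo luminescence after 72 h compound exposure at 37 degrees C. Cells: drug-selected KB-V1 line, DMEM phenol-red free plus 10% FBS. Compounds tested at multiple concentrations; normalized data fitted to concentration-effect curves.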
HT1080NT lethal: kills 2HG-producing HT-1080-NT fibrosarcoma cells | Potency, µM (highest dose often 46.1 µM), for inactives: at the top dose activity, negative = less viability, most hits filed as cytotoxic | AID 686970 | hit rate 1.6% among 360,000 | HT-1080-NT fibrosarcoma viability, CellTiter-Glo ATP luminescence, 48 h;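 note: NT is the 2HG producing partner of a matched IDH1 knockdown line; potency is the fitted concentration of half-maximal effect; 0% = DMSO-treated cells and -100% = media-only wells without cells; nearly all actives have a fitted effect of over 55% in size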
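Fibrosarcoma NT cells, 750 per well in 5% FBS RPMI, were exposed to compound for 48 hours. Viability: CellTiter-Glo luminescence.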
IL-1B inflam inh: blocks inflammasome-driven IL-1 beta release. THP-1 LPS/ATP IL-1B secretion, AlphaLISA, 16 h; stronger effect = lower value. hit rate 4.7% among 360,000. activity change, % at 57.5 µM; in the data active = activity change below about -50%; inconclusive = mostly about -30% to -49%
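THP-1 cells pretreated 1 hr with compounds (up to 57.5 uM final), then stimulated with LPS (250 ng/mL final) plus ATP (1.25 mM final); secreted IL-1B measured by AlphaLISA after 16 hr, decreased signal indicating inhibition.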
KB-3-1 cytotox: kills parental KB-3-1 adenocarcinoma cells; hit rate 1.4% among 400,000; KB-3-1 viability, CellTiter-Glo ATP luminescence, 72 h; AID 1347075; Potency, µM (top dose mostly 46.1 µM), usual class: cytotoxic; note: potency is the fitted concentration of half-maximal effect; nearly all actives have a fitted effect of over 60% in size
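Cells are dispensed, compounds pinned in, plates held at 37 °C for 72 h, then CellTiter-Glo is added and luminescence read after 10 minutes. Cell line: parental KB-3-1 in phenol-red-free DMEM, 10% FBS.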
Numbers without * were called inactive; i = inactive; ? = inconclusive; . = no result shown; [ ] = remark or other dose. Unless noted, calls come from the whole dose curve; as a rule, active = well fitted curve in the direction sought with a large enough effect; inconclusive = small, poorly fitted or top-dose-only effect, or another doubt; inactive = no such curve, though single readings can be large; an effect the other way counts as inactive or inconclusive. Unless noted, % is set by controls: 0 for no effect and ±100 for the full control effect.

SMILES | HT1080 IDH1KD tx | KB-V1 MDR tox | HT1080NT lethal | IL-1B inflam inh | KB-3-1 cytotox
CCOC(=O)C1(CC)NC(c2ccc(OC)c(OC)c2)C2C(=O)N(c3cccc(C(C)=O)c3)C(=O)C21 (stereo not drawn) | 4% | i | 1% | 9 | i
CCn1c(CSc2nc(C)cc(C)n2)nnc1SCC(=O)Nc1ccccc1 | -3% | 21µM* | 0% | 1 | i
Cc1cccc(C)c1NC(=O)C(c1ccc(-c2ccccc2)cc1)n1c(=O)c(-c2cc3ccccc3[nH]2)nc2ccccc21 (stereo not drawn) | -13% | i | -3% | 52 | i
O=C(c1csc2c1CCCC2)N1CCN(c2ncccn2)CC1 | -4% | 16µM* | -14% | 31 | i
O=C(O)CC(SCC(=O)Nc1ccc(Cl)c(S(=O)(=O)N2CCOCC2)c1)C(=O)O (stereo not drawn) | 6% | i | 11% | 7 | i
CSc1nc2ccccc2cc1/C=C(\C#N)c1ccccc1 | 18µM* | ? | ? | 0 | ?
CCC1CCc2sc(C(=O)NCC(c3ccc(OC)cc3)N3CCCC3)cc2C1 (stereo not drawn) | ? | 9.2µM* | ? | ? | ?
CCN(CC)S(=O)(=O)c1ccc(C)c(NC(=O)CN2CCN(C)CC2)c1 | -11% | i | 28% | 4 | i
COc1ccc(CCNC2CCC(c3ccccc3)CC2)cc1 (stereo not drawn) | ? | i | 18µM* | ? | i
COC(=O)c1ccc(-c2ccc(/C=N/N3C(=O)C4C5C=CC(C6CC56)C4C3=O)o2)cc1 (stereo not drawn) | -3% | i | -3% | -57* | i
COc1ccccc1Nc1c2ccccc2nc2ccccc12 | ? | 15µM* | 16µM* | -93* | ?
CC(=O)Nc1ccc(C=NN=C2c3ccccc3-c3ccccc32)cc1 | ? | 18µM* | -25% | 4 | i
O=C(NCCCN1CCOCC1)c1c(F)c(F)c(F)c(F)c1F | -1% | i | 10% | i | i
Cc1occc1C(=O)Nc1sc2c(c1C(N)=O)CCC(C(C)(C)C)C2 (stereo not drawn) | 11% | i | 4% | -5 | i
CCc1ccccc1N1C(=O)C2CC=CCC2C1=O (stereo not drawn) | 2% | i | 1% | 26 | i
COc1ccc(CN(C(=S)Nc2ccccc2)C2CC(=O)N(c3ccc(Cl)cc3)C2=O)cc1 (stereo not drawn) | ? | i | 12µM* | -21 | ?
O=C(CCN1C(=O)C2C3CC(C(Br)C3Br)C2C1=O)OCC(=O)c1cccc([N+](=O)[O-])c1 (stereo not drawn) | -20% | i | -5% | 37 | i
Cc1cc(C)n(-c2ccc(C(=O)Nc3ccc(C)c(S(=O)(=O)N(C)C)c3)cc2)n1 | ? | ? | ? | -78* | i
CCOc1ccc(-c2c[n+]3c(n2-c2ccccc2)CCCCC3)cc1 | 18µM* | ? | ? | ? | 5.8µM*
COc1ccc(-c2nc(SC)n(C)c(=O)c2C#N)cc1OC | 1% | i | 1% | -76* | i
COc1ccc(OC)c(NC(=O)Nc2cc(NC(=O)Nc3cc(OC)ccc3OC)c(C)nc2C)c1 | 23µM* | i | 18µM* | 56 | ?
COc1cccc(/C=C/C(=O)c2c(O)cc(C)oc2=O)c1O | -12% | i | -13% | -81* | ?
O=C(Nc1ccc(N2CCCCC2)cc1)c1ccc2c(c1)OCCO2 | -28% | ? | -7% | -27 | ?
COCCCNC(=O)COc1ccc(Br)cc1Cl | 12% | 21µM* | 21% | -11 | i
O=C(Nc1cccc([N+](=O)[O-])c1)c1ccc([N+](=O)[O-])o1 | ? | ? | ? | -103* | i
SMILES | HT1080 IDH1KD tx | KB-V1 MDR tox | HT1080NT lethal | IL-1B inflam inh | KB-3-1 cytotox
CCOCCCNC(=S)N1CCN(c2nc(-c3ccccc3)cs2)CC1 | ? | ? | ? | ? | i
Cn1c(NCCCN2CCOCC2)nc2c1c(=O)n(Cc1ccc(Cl)cc1)c(=O)n2C | ? | 18µM* | -23% | -3 | i
Cc1cccc(NC(=S)N2CCOCC2)c1C | 11% | ? | 17% | 4 | i
O=C(/C=C/c1ccc(OC2CSC2)cc1)c1ccc(Cl)cc1 | 3% | i | 15% | -13 | i
COc1ccccc1CNc1nc2c(S(=O)(=O)c3ccccc3)nnn2c2ccc(Cl)cc12 | . | i | . | . | i
N#CCSc1nccc(/C=C/c2ccccc2)n1 | -20% | i | -15% | -92* | i
COc1ccc(NC(=O)Nc2cnccn2)c(OC)c1 | 8% | 5.8µM* | 5% | -23 | 5.2µM*
COCCCn1c(=N)c(C(=O)NCc2ccco2)cc2c(=O)n3cccc(C)c3nc21 | . | ? | . | . | i
O=[N+]([O-])c1cccc(/C=C/c2ccccc2)c1 | . | i | . | . | i
O=C(Nc1cccc(F)c1)C1CCN(c2nc3ccccc3[nH]2)CC1 | . | i | . | . | i
O=C(c1ncn[nH]1)N1CCN(c2nc(-c3ccccc3)cs2)CC1 | 1% | i | -3% | -3 | i
O=C(NCc1nc(-c2ccc(C(F)(F)F)cc2)no1)Nc1cc(Cl)cc(Cl)c1 | ? | ? | ? | -94* | ?
CCOC(=O)c1c(NC(=O)CN2C(=O)NC3(CCCC3)C2=O)sc(C)c1CC | -14% | ? | -10% | -57* | i
CCOC(=O)N1CCN(C(C(=O)NC2CCCC2)C(C)C)CC1 (stereo not drawn) | 10% | i | 16% | 26 | i
CCOC(=O)C(=O)N/N=C/c1ccc(F)cc1 | 18% | i | 25% | -2 | i
CC(C)CC(NS(=O)(=O)c1cccc(C(=O)O)c1)C(=O)O (stereo not drawn) | 16% | ? | 10% | 3 | i
Nc1ccccc1OC1=NS(=O)(=O)c2ccccc21 | . | i | . | . | ?
COc1ccc(NC(=O)C23CC4CC(C2)CC(n2cnc(Br)n2)(C4)C3)cc1Cl | -22% | 9.2µM* | -2% | 13 | i
Cc1cccc(NC(=O)c2ccc(CN3CCc4ccccc4C3)cc2)c1C | ? | ? | ? | 7 | ?
CCOc1cc(C)c(Cl)cc1S(=O)(=O)NCc1ccc2c(c1)OCO2 | ? | 13µM* | ? | -6 | ?
COc1ccc(COc2cc(-c3cccc(OC)c3)nc3ccc(NC(=O)c4ccccc4)cc23)cc1 | 23µM* | i | ? | 48 | 16µM*
COc1ccc(C(=O)Nc2nc3ccccc3s2)c(OC)c1 | 21µM* | 6.5µM* | 21µM* | -14 | 7.3µM*
Cc1cc(C)c(C)c(S(=O)(=O)N2CCN(CC(=O)Nc3ccc([N+](=O)[O-])cc3)CC2)c1C | 6% | i | 8% | -14 | i
O=[N+]([O-])c1ccc(N2CCN(S(=O)(=O)c3ccc(Cl)c(Cl)c3)CC2)cc1NCCN1CCOCC1 | -1% | i | -3% | 8 | i
Cc1cccc(C)c1N=Nc1c(C)cc(O)cc1C | 21µM* | ? | ? | -89* | ?
CC(OC(=O)c1ccccc1Br)C(=O)Nc1nc(-c2cccc([N+](=O)[O-])c2)cs1 (stereo not drawn) | ? | i | 11% | -23 | i
CCN(CC)c1ccc(C(=O)N/N=C(\C)c2ccc(O)cc2)cc1 | ? | i | ? | -6 | 13µM*
